Among all 63,000 compounds or so, about 1,100 (1.7%) were called active. Shown is part of a subset that was picked to be rich in actives. Entries with a potency or affinity are not part of this list. Values without a mark were called inactive.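 How the source made its calls: active means compounds whose percent cytotoxicity in the single-dose primary screen, scaled between solvent and toxic-drug controls, exceeds 50; inactive means the rest.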
Test: cytotoxicity in KRAS-transformed pancreatic duct cells, primary screen, cell-based, fluorescence, HTS (AID 431);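 further: 0% = DMSO solvent wells and 100% = doxorubicin-treated wells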
Conditions: HPDE-C7K KRASV12 cells, Alamar Blue viability, 48 h; at 10 µM; hits give high values

Row | Structure (SMILES) | cytotoxicity
1 | CN1CCN(c2ncnc3c2sc2nc(N4CCCC4)c4c(c23)CC(C)(C)OC4)CC1 | -9.3%
2 | CN1CCN(S(=O)(=O)c2ccc(NC(=O)c3cccc(S(=O)(=O)N4CCCC4)c3)cc2)CC1 | -54.2%
3 | CCOC(=O)C1=C(CSc2nc3c(cc2C#N)CN(C)CC3)OC(N)=C(C#N)C1c1ccccc1 (stereo not drawn) | 14.3%
4 | COC(=O)C(C(=O)OC)=C(/C=C/N(C)C)N(C)C | 0.2%
5 | CC(C)CNC(=O)c1c(N)n(/N=C/c2cccnc2)c2nc3ccccc3nc12 | 1.6%
6 | Nc1ccc(N2CCCCC2)cc1N1CCCCC1 | 34.3%
7 | COc1cccc(CN2CCNC(=O)C2CC(=O)O)c1OC (stereo not drawn) | -4.6%
8 | CCOC(=O)N1CCN(C(=O)CSc2nnc(-c3cccs3)o2)CC1 | 4.2%
9 | Cc1cccc(-n2c(SCC(=O)Nc3nonc3C)nnc2-c2ccoc2C)c1 | -13.8%
10 | COCCCN1C(=O)c2[nH]nc(-c3cc(C)cc(C)c3O)c2C1c1ccc(O)c(OC)c1 (stereo not drawn) | 12%
11 | COc1ccccc1C(=O)N1CCN(c2cccc(Cl)c2)CC1 | 31.3%
12 | Cn1c(Cl)cnc1C1CC(=O)c2cc(Cl)ccc2O1 (stereo not drawn) | 67.1% (active)
13 | CCN(CC)CCNC(=O)c1c(C)oc2cc(Br)c(OC)cc12 | 15.1%
14 | CCOC(=O)c1[nH]c2c(c1C)C(=O)CC(c1ccc(F)cc1)C2 (stereo not drawn) | 58.4% (active)
15 | COc1cccc(OC)c1C(=O)Nn1c(C2CCC2)nc2ccccc2c1=O | -10.3%
16 | Cc1ccc2c(c1)-c1ccccc1S(=O)(=O)N2 | 11.5%
17 | CCOc1ccccc1Oc1cn[nH]c1-c1ccc(OC)cc1O | 61.8% (active)
18 | Cc1cc(C(=O)CN2C(=O)NC(C)(c3cccc(Br)c3)C2=O)c(C)n1Cc1ccco1 (stereo not drawn) | 17%
19 | CN(C)c1ncc(C(=O)O)cn1 | 21.7%
20 | Cc1cccc(CN2CCN(C(=O)c3ccccc3F)CC2)c1 | -6.8%
21 | Cc1ccc(S(=O)(=O)N(C)Cc2nc(-c3ccc(Br)cc3)no2)cc1 | -5%
22 | CCOc1ccc(-c2cc(C(=O)N3CCN(c4ccccn4)CC3)c3ccccc3n2)cc1 | 53% (active)
23 | CN(C)c1ccc(CN2CCCC(O)C2)cc1 (stereo not drawn) | 4.1%
24 | CCCCNC(=O)C(C#N)c1nc2ccccc2nc1N1CCCC1 (stereo not drawn) | -16.3%

Row | Structure (SMILES) | cytotoxicity
25 | CCn1ncc(C2=NOC(C(=O)NCc3ccc(OC)cc3)C2)c1C (stereo not drawn) | 23.7%
26 | Cc1nc(NCC2CCCO2)c2nnn(Cc3ccccc3)c2n1 (stereo not drawn) | -0.3%
27 | CCOC(=O)C1CCN(c2ncnc3c2cnn3-c2ccccc2)CC1 | 2.3%
28 | COc1ccc(OCc2nn3c(-c4ccccn4)nnc3s2)cc1 | 4%
29 | COc1ccc(C2C(C(=O)N3CCCC3)CC(=O)N2c2ccc(OC)cc2)cc1 (stereo not drawn) | 1.8%
30 | O=C(CSc1nnc(-c2ccccn2)n1Cc1ccccc1)NC1CCCC1 | -15.2%
31 | CCn1nnnc1SCCSc1nnnn1CC | 9.6%
32 | CCOC(=O)N1CCN(C(=O)c2cn(C)c(=O)c3c2c2ccccc2n3C)CC1 | 4.1%
33 | Cc1ccc(Cl)cc1N1CCN(Cc2nc3c(c(=O)[nH]c(=O)n3C)n2Cc2ccccc2F)CC1 | 117% (active)
34 | CCN(CCNC(=O)C1CCCN(Cc2nc(-c3ccc(OC)cc3)oc2C)C1)c1ccccc1 (stereo not drawn) | 62.7% (active)
35 | COc1cccc(CNC(=O)C2CCN(C(=O)N(C)C)CC2)c1 | -6.1%
36 | CCCCCC1CC(CC(=O)O)C(=O)O1 (stereo not drawn) | -13.6%
37 | CCCC(=O)c1ccc(N2CCN(C(=O)c3ccc(Br)cc3)CC2)c(F)c1 | -6.7%
38 | COc1ccc(N2CC(O)=C(c3nc4ccccc4s3)C2=N)cc1 | 9.4%
39 | CCN(CC)S(=O)(=O)c1ccc(NC(=O)Cn2c(=O)oc3ccccc32)cc1 | 1.6%
40 | N#CC1=C(N)Oc2c(ccc3cccnc23)C1c1cccnc1 (stereo not drawn) | 42.1%
41 | COc1cc(C2c3c(n[nH]c3C)C(=O)N2c2ccc(C)cc2)ccc1O (stereo not drawn) | 58% (active)
42 | Cc1ccc(C)n1-c1ncn[nH]1 | 1.3%
43 | COc1ccc(Cl)c(S(=O)(=O)N2CCCC2)c1 | -3.5%
44 | COc1ccc(-n2nnnc2SCC(=O)c2cccc(OC)c2)cc1 | 25.7%
45 | CC(C)NC(=O)CN(C(=O)CCC(=O)Nc1ccccn1)c1ccc(F)c(Cl)c1 | 2.5%
46 | CCCC1COC(Cn2cncn2)(c2ccc(C)cc2)O1 (stereo not drawn) | -8.6%
47 | O=C1c2ccccc2C(=O)N1CCN1CCOCC1 | -1.3%
48 | O=C(c1c(O)c2ccccc2oc1=O)C1CCC1 | 6.1%

Row | Structure (SMILES) | cytotoxicity
49 | O=C(CSc1nnc(-c2c[nH]c3ccccc23)o1)N(Cc1ccccc1)c1ccc(F)cc1 | 53.4% (active)
50 | COC(=O)C1=C(C)N(C)C(C)=C(C(=O)OC)C1c1ccncc1 | -1%
51 | CCOc1cc(C(=O)N2CCc3cc(OC)c(OC)cc3C2)ccc1OC(F)F | 89.4% (active)
52 | CCOC(=O)C(Cc1ccccc1)C(=O)Nc1nccs1 (stereo not drawn) | 15.3%
53 | CN1C(=O)c2ccccc2N(C)C1c1ccc2c(c1)OCO2 (stereo not drawn) | 6.7%
54 | COc1ccc(C(=O)c2ccc(N3CCOCC3)cc2)c(OC)c1 | 4.5%
55 | Cc1ccc(N)c(C(O)(C(F)(F)F)C(F)(F)F)c1 | -9.9%
56 | COc1ccc2[nH]c(C(=O)O)c(CCC(=O)O)c2c1 | 1.5%
57 | COc1ccc(C)cc1N(CC(=O)NC1CCCC1)C(=O)CCC(=O)Nc1cc(C)on1 | -5.7%
58 | CCCCOc1ccc(S(=O)(=O)Nc2cc(OC)ccc2OC)cc1 | 32.5%
59 | c1ccc(Nc2ccccc2Nc2ccccn2)nc1 | -10.1%
60 | O=C(Nc1ccc(F)c(Cl)c1)c1ccc2c(=O)n3c(nc2c1)CCCCC3 | -3.7%
61 | CC[C@H]1OC(=O)C[C@@H](O)[C@H](C)[C@@H](O[C@@H]2O[C@H](C)C[C@H](N(C)C)[C@H]2O)[C@@H](CC=O)C[C@@H](C)C(=O)C=C[C@]2(C)O[C@H]2[C@@H]1C | 76.8% (active)
62 | COc1ccc(C2CC(=O)N3C(=C2C#N)SCC3(O)c2ccccc2)cc1 (stereo not drawn) | 12.5%
63 | CCc1c(C)c(C#N)c2nc3ccccc3n2c1N(C)C | 10.9%
64 | COc1cccc(N2CCN(Cc3nc4ccccc4c(=O)[nH]3)CC2)c1 | 4.2%
65 | Cc1cc(C)nc(SCc2nnc(SCC(=O)N3CCCc4ccccc43)n2C)n1 | 9.2%
66 | Cc1cnc(NC(=O)c2c(O)c3cccc4c3n(c2=O)CCC4)s1 | 91.8% (active)
67 | Cc1ccc(SCc2cc(=O)[nH]c(N3CCN(Cc4ccc5c(c4)OCO5)CC3)n2)cc1 | 0.2%
68 | COc1ccc(-c2[nH]ncc2-c2cnc(C)s2)c(O)c1 | 7.2%
69 | CCN(CC)CCCNC(=O)Cn1cc2c(n1)CCC(C)C2 (stereo not drawn) | 3.7%
70 | Cc1cccc(-n2c(CCCN3C(=O)c4ccccc4C3=O)nc3ccccc3c2=O)n1 | -9.8%
71 | Cn1c(N2CCN(c3ccccn3)CC2)nc2c1c(=O)n(Cc1ccc(Cl)cc1)c(=O)n2C | 70% (active)
72 | Cc1n[nH]c(C)c1S(=O)(=O)N1CCCC(C(=O)NC2CCCCC2)C1 (stereo not drawn) | -3.4%

Row | Structure (SMILES) | cytotoxicity
73 | O=C(COc1ccccc1)Nc1cccc(-c2nnc(-c3ccccc3)o2)c1 | 8.5%
74 | Cc1ccc(CNC(=O)c2cc3c(=O)n4ccccc4nc3n(Cc3ccco3)c2=N)cc1 | 98.3% (active)
75 | Cn1nnnc1SCC(=O)N1CCN(c2cccc(Cl)c2)CC1 | 14.5%
76 | N#Cc1c(N2CCCCC2)nc(N2CCCCC2)c2c1CCN(Cc1ccccc1)C2 | -4.7%
77 | C=CCNc1nc(-c2cccc(OC)c2O)nc2ccccc12 | -8.3%
78 | Clc1ccc2oc(-c3ccccc3)nc2c1 | 3.5%
79 | Cc1cccn2c(=O)c(/C=N/O)c(N3CCCCC3)nc12 | 3.4%
80 | CCOC(=O)c1c(NC(=O)c2nn(CC)cc2Br)sc2c1CCCCC2 | 16.9%
81 | CCOc1ccc(S(=O)(=O)Nc2cc(OC)ccc2OC)cc1 | 75.9% (active)
82 | Cc1ccc(S(=O)(=O)Cn2nnnc2C(C(C)C)N2CCN(C(=O)c3ccco3)CC2)cc1 (stereo not drawn) | -8.7%
83 | CCc1nnc(NC(=O)CSc2nnc(CSc3nc(C)cc(C)n3)n2C)s1 | 10.6%
84 | CCOC(=O)C1CCN(c2c(NCCN3CCCCC3C)c(=O)c2=O)CC1 (stereo not drawn) | 2.6%
85 | CCCOc1ccc2ccccc2c1/C=N/n1c(C)nnc1-n1nc(C)cc1C | 39.3%
86 | COC(=O)CSC1=C(C#N)C(c2ccccc2)CC(=O)N1 (stereo not drawn) | -15.7%
87 | CCc1nnc(NC(=O)CSc2nnc(Cc3cccn3C)n2C)s1 | 4%
88 | COC(=O)c1c(N)sc(C(C)=O)c1C | 0%
89 | C/C(=C\C(=O)c1ccc(C)cc1)Nc1cccc(O)c1 | -15.4%
90 | COc1ccc(-n2nnnc2SCC(N)=O)cc1 | -7.1%
91 | CC1CC(c2ccccc2)n2nc(NC(=O)CCc3ccccc3)nc2N1 (stereo not drawn) | 3.9%
92 | Cc1cc(C(=O)Nc2sc3c(c2C#N)CCC3)no1 | 36.4%
93 | CCC(=O)Nc1nnc(SCC(=O)Nc2ccc(F)cc2)s1 | -4.3%
